Experimental data from the supplement of paper PMC6555819.

Legend:
Assay in all cases: PBM binding z-score (relative to random genomic background probes); higher = stronger binding; sequences stand for … in GC…GCGATTGACAGCGTAGAATGAAGG
[1] = test system: RARb homodimer (NR concentration 270 nM)
How it was run: (§1)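 Binding z-scores take random background probes as their reference. They come from custom Agilent 4×180K protein-binding microarrays incubated 1 h with ligand-free nuclear receptor dimers, with antibodies against each partner (one per run) detecting binding. Scanned fluorescence was regression-normalized.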

[2] = test system: RARg:RXRa (NR concentration 270 nM, RXRa partner concentration 90 nM)
How it was run: as §1

[3] = test system: RARg homodimer (NR concentration 270 nM)
How it was run: as §1

[4] = test system: RXRa DBDmut IVT, anti-RXR (DBD mutation: RXRa K156A/R161A, NR concentration 90 nM)
How it was run: as §1

[5] = test system: RXRa homodimer (NR concentration 180 nM)
How it was run: as §1

[6] = test system: THRa:RXRa (NR concentration 90 nM, RXRa partner concentration 90 nM)
How it was run: as §1

[7] = test system: THRa homodimer (NR concentration 90 nM)
How it was run: as §1

[8] = test system: VDR homodimer (NR concentration 270 nM)
How it was run: as §1

Work on CAAACTAGGTCAGGAGGTCAAAGTCCGCTTCCCG yielded a PBM binding z-score [1] of 5.3, a PBM binding z-score [2] of 6.99 and a PBM binding z-score [3] of 5.98. It also gave a PBM binding z-score [4] of 2.11, a PBM binding z-score [5] of 5.81 and a PBM binding z-score [6] of 3.97. It also gave a PBM binding z-score [7] of 2.52 and a PBM binding z-score [8] of 3.61.
Work on CCTTACGGGTCCCGAGGTTATAGCACGACGAGCG yielded a PBM binding z-score [1] of 0.515, a PBM binding z-score [2] of 0.416 and a PBM binding z-score [3] of 0.388. For the same sequence, the PBM binding z-score [4] was -1.34, the PBM binding z-score [5] was 0.999 and the PBM binding z-score [6] was 1.1. It also gave a PBM binding z-score [7] of 0.132 and a PBM binding z-score [8] of 0.162.
ATCTCTAGGTAAAAGTTCAGTTAATCCCGAGGAT showed a PBM binding z-score [1] of 2.52, a PBM binding z-score [2] of 2.1 and a PBM binding z-score [3] of 2.04. The PBM binding z-score [4] was 0.885, the PBM binding z-score [5] was 1.63 and the PBM binding z-score [6] was 1.61. For the same sequence, the PBM binding z-score [7] was 0.805 and the PBM binding z-score [8] was 2.12.
TCATATAGGTAAACAGGTGATAGTCCGTAAGTTA was tested, and the PBM binding z-score [1] was 0.338, the PBM binding z-score [2] was 0.509 and the PBM binding z-score [3] was 0.323. It also gave a PBM binding z-score [4] of 1.35, a PBM binding z-score [5] of 0.949 and a PBM binding z-score [6] of 0.375. The PBM binding z-score [7] was 0.179 and the PBM binding z-score [8] was 0.482.
Sequence ATCGAAAGGTCGAAGGTGAGGATACCCACCCGAA has a PBM binding z-score [1] of 2.56, a PBM binding z-score [2] of 4.41 and a PBM binding z-score [3] of 3.84. The PBM binding z-score [4] was 0.413, the PBM binding z-score [5] was 5.16 and the PBM binding z-score [6] was 3.1. The PBM binding z-score [7] was 1.1 and the PBM binding z-score [8] was 0.293.
Work on GTTCCAAGGTGAATAGGTCGTTGATGAGTAGGCG yielded a PBM binding z-score [1] of 2.22, a PBM binding z-score [2] of 2.74 and a PBM binding z-score [3] of 1.76. The PBM binding z-score [4] was 0.23, the PBM binding z-score [5] was 1.72 and the PBM binding z-score [6] was 2.4. It also gave a PBM binding z-score [7] of 0.975 and a PBM binding z-score [8] of 0.742.
For ATCTCTAGGTAAAAGTTCAATGAATCCCGAGGAT, the PBM binding z-score [1] was 3, the PBM binding z-score [2] was 2.3 and the PBM binding z-score [3] was 2.41. The PBM binding z-score [4] was 1.29, the PBM binding z-score [5] was 2.4 and the PBM binding z-score [6] was 1.71. It also gave a PBM binding z-score [7] of 0.132 and a PBM binding z-score [8] of 2.73.
Sequence ATCGAAAGGTCGAGGTGAGTAAAGAGAAAGGGAA has a PBM binding z-score [1] of 2.34, a PBM binding z-score [2] of 4.22 and a PBM binding z-score [3] of 4.38. The PBM binding z-score [4] was 0.813, the PBM binding z-score [5] was 4.08 and the PBM binding z-score [6] was 2.63. For the same sequence, the PBM binding z-score [7] was 0.539 and the PBM binding z-score [8] was 0.357.
Sequence CATACAGGGTCAGCTATGCCAGAGTAGGGACGGC has a PBM binding z-score [1] of 2.98, a PBM binding z-score [2] of 4.2 and a PBM binding z-score [3] of 4.27. The PBM binding z-score [4] was 1.55, the PBM binding z-score [5] was 4.14 and the PBM binding z-score [6] was 2.75. For the same sequence, the PBM binding z-score [7] was 0.818 and the PBM binding z-score [8] was 1.06.
Sequence ATCGCTAGGTAACCAAGTTCAGTGAATGCCGAAC has a PBM binding z-score [1] of 0.915, a PBM binding z-score [2] of 0.229 and a PBM binding z-score [3] of 0.277. The PBM binding z-score [4] was 0.0688, the PBM binding z-score [5] was 0.062 and the PBM binding z-score [6] was 0.934. For the same sequence, the PBM binding z-score [7] was -0.378 and the PBM binding z-score [8] was 1.7.
CCTAGCAGGCCAATCTGGGTCAGTCAAGGCTTGA showed a PBM binding z-score [1] of 1.82, a PBM binding z-score [2] of 0.465 and a PBM binding z-score [3] of 1.02. It also gave a PBM binding z-score [4] of -0.281, a PBM binding z-score [5] of -0.197 and a PBM binding z-score [6] of 2.97. For the same sequence, the PBM binding z-score [7] was -0.159 and the PBM binding z-score [8] was -0.52.
TAGCGTAGGTCATTCAGGGGCCAGTATAGAAAGC showed a PBM binding z-score [1] of 3.37, a PBM binding z-score [2] of 6.52 and a PBM binding z-score [3] of 5.07. The PBM binding z-score [4] was 1.79, the PBM binding z-score [5] was 3.93 and the PBM binding z-score [6] was 3.56. The PBM binding z-score [7] was -0.427 and the PBM binding z-score [8] was 1.25.
CCTTGGAGGACAGAAGGTCAGAGCTGTCCGCTTT showed a PBM binding z-score [1] of 3.56, a PBM binding z-score [2] of 3.54 and a PBM binding z-score [3] of 3.38. It also gave a PBM binding z-score [4] of 0.276, a PBM binding z-score [5] of 1.95 and a PBM binding z-score [6] of 2.22. It also gave a PBM binding z-score [7] of 0.0306 and a PBM binding z-score [8] of 0.62.
GCTGCTAGGTCAACTGATGGTAAGCTAAAGCTCG showed a PBM binding z-score [1] of 2.98, a PBM binding z-score [2] of 4.25 and a PBM binding z-score [3] of 4.92. It also gave a PBM binding z-score [4] of 1.14, a PBM binding z-score [5] of 2.73 and a PBM binding z-score [6] of 2.9. For the same sequence, the PBM binding z-score [7] was 0.776 and the PBM binding z-score [8] was -0.0201.
Work on CAAACTTGGTCACAGAGGTCAAAGTCCGTGCGTA yielded a PBM binding z-score [1] of 4.73, a PBM binding z-score [2] of 5.89 and a PBM binding z-score [3] of 5.25. It also gave a PBM binding z-score [4] of 2.34, a PBM binding z-score [5] of 6.56 and a PBM binding z-score [6] of 3.98. The PBM binding z-score [7] was 1.36 and the PBM binding z-score [8] was 4.8.
TCTTGTAGATCAGCAGGTTGAGAAAGCTGGCCAA was tested, and the PBM binding z-score [1] was -0.505, the PBM binding z-score [2] was -0.343 and the PBM binding z-score [3] was -0.727. It also gave a PBM binding z-score [4] of 0.441, a PBM binding z-score [5] of 0.0477 and a PBM binding z-score [6] of -0.234. It also gave a PBM binding z-score [7] of -0.41 and a PBM binding z-score [8] of -0.222.
Work on CTCGAAAGGTCGTGATCAGGTGAGTATACCAAAC yielded a PBM binding z-score [1] of 2.66, a PBM binding z-score [2] of 4.85 and a PBM binding z-score [3] of 3.85. For the same sequence, the PBM binding z-score [4] was 1.9, the PBM binding z-score [5] was 4.72 and the PBM binding z-score [6] was 4.04. For the same sequence, the PBM binding z-score [7] was 0.717 and the PBM binding z-score [8] was 0.668.
